The list is not random: actives were taken first. Their share in the collection is about 0.97%.
FadD28 FP inh – inhibitors of FadD28 bisubstrate probe binding, primary screen, biochemical, fluorescence polarization, single point; Mycobacterium tuberculosis FadD28 fatty-acid-AMP ligase; inhibition, % at 12.5 µM; 360,000 tested, 0.22% active; AID 588549, 2011; in the data active = inhibition above about 8.5%, passing the limit was not always enough
TcdB GH inh – TcdB glycohydrolase inhibitors, primary screen, biochemical, single point, plate reader. Toxin B (Clostridioides difficile), P18177. TcdB glycohydrolase enzymatic assay. inhibition, % at 9.99 µM. 350,000 tested, 0.24% active. AID 652162, 2013; in the data active = inhibition above about 10%
BioA inh – M. tuberculosis BioA enzyme inhibitors, primary screen, biochemical, plate reader, single point, HTS | 7,8-diaminopelargonic acid synthase BioA (Mycobacterium tuberculosis) | purified M. tuberculosis BioA enzyme | inhibition, % at 9.99 µM | 360,000 tested, 0.096% active | AID 602481, 2012; in the data active = inhibition above about 40%
Rv3671c protease – Rv3671c serine protease inhibitors, primary screen, biochemical, fluorescence polarization, M. tuberculosis H37Rv. inhibition, % at 5.96 µM. 320,000 tested, 0.048% active; in the data active = inhibition above about 38%;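 note: extracellular domain of Rv3671c used as enzyme; 0% = enzyme with DMSO and 100% = no enzyme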
Target sequence (P9WHR9 whole entry, looked up, the tested form may be a part): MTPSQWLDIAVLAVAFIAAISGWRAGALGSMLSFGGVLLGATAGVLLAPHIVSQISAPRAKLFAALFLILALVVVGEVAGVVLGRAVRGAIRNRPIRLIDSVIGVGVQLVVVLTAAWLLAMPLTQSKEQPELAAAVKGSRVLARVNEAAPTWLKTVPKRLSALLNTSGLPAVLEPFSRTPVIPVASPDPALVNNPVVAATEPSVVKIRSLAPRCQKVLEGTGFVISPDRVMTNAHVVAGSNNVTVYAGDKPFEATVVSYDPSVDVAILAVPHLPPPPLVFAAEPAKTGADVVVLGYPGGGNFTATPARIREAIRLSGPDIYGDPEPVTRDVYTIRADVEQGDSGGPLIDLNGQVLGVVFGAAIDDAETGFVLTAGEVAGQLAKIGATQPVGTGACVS
Mtb UGM inh – M. tuberculosis UGM enzyme inhibitors, primary screen, biochemical, fluorescence polarization, single point. purified UGM, fluorescence polarization probe displacement. 320,000 tested, 0.06% active. inhibition, % at 10 µM; in the data active = inhibition above about 10%, passing the limit was not always enough
RecA splice inh – Mtb RecA intein splicing inhibitors, primary screen, biochemical, fluorescence, HTS; Protein RecA (Mycobacterium tuberculosis (strain ATCC 25618 / H37Rv)), P9WHJ3; cell-free RecA intein splicing; inhibition, % (test concentration not listed); 290,000 tested, 0.75% active; AID 2221, 2009; in the data active = inhibition above about 30%;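 note: 0% = vehicle wells and 100% = reference inhibitor control wells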
* marks the source's active call; other numbers are inactive results.

Results for Cc1ccc(NC2=C(Cl)C(=O)OC2OC(=O)c2ccco2)cc1C (stereo unspecified) ?
FadD28 FP inh: -7; TcdB GH inh: -2; BioA inh: 2; Rv3671c protease: -5; Mtb UGM inh: -2; RecA splice inh: 54*

How did Cc1ccc2c(c1)-c1c(ssc1=S)C(C)(C)N2C(=O)CSC1=NCCS1 do in these assays?
FadD28 FP inh: -2; TcdB GH inh: 2; BioA inh: 0; Rv3671c protease: 1; Mtb UGM inh: 2; RecA splice inh: 30*

What do the screens show for `COc1ccc2c3c([nH]c2c1)[C@H](CO)N(C(=O)c1ccc(F)cc1)CC31CN(C(=O)CC2CC2)C1`?
TcdB GH inh: 0

Results for CCOC(=O)C1=C(c2ccccc2)O/C(=C(/C#N)C(F)(F)F)S1 ?
Rv3671c protease: -3; Mtb UGM inh: 1; RecA splice inh: 42*

Results for C/C=C/[C@@H](CC(=O)N1Cc2ccccc2C[C@H]1CO)[Si](C)(C)c1ccc(OC)cc1 ?
TcdB GH inh: -1; BioA inh: 2

How did O=C(NN1C(=O)/C(=C/c2ccc(O)c([N+](=O)[O-])c2)SC1=S)c1ccccc1Cl do in these assays?
FadD28 FP inh: 21*; TcdB GH inh: -2; Rv3671c protease: -10; Mtb UGM inh: 2; RecA splice inh: 17

Results for C[C@@H]1CCCCO[C@@H](CN(C)S(=O)(=O)c2cccs2)[C@@H](C)CN([C@H](C)CO)C(=O)c2cc(NC(=O)NC3CCCCC3)ccc2O1 ?
BioA inh: 4

Results for CN1CCN(C2=C(Cl)C(=O)N(c3cccc(Cl)c3)C2=O)CC1 ?
FadD28 FP inh: -2; BioA inh: -1; Rv3671c protease: -17; Mtb UGM inh: -3; RecA splice inh: 22

What do the screens show for `CC(C)(C)c1cc(Cl)c(O)c(NC(=S)NC(=O)c2cccnc2)c1`?
FadD28 FP inh: -2; TcdB GH inh: 10*; Rv3671c protease: -3; Mtb UGM inh: 1; RecA splice inh: -4

How did CCCC(=O)Nc1ccc2c(c1)C(=O)N(C)C[C@@H](OC)[C@H](C)CN(C(=O)Cc1ccccn1)[C@H](C)CO2 do in these assays?
BioA inh: 5

Results for COc1cccc(/C=C/C(=O)OCC(=O)c2ccc[nH]2)c1 ?
FadD28 FP inh: 0; TcdB GH inh: -1; BioA inh: 1

How did O=c1c(Cl)c(Cl)cnn1Cc1ccc(F)cc1 do in these assays?
FadD28 FP inh: -2; TcdB GH inh: 1; BioA inh: -1; Rv3671c protease: 4; Mtb UGM inh: 0; RecA splice inh: 35*

How did CNC(=O)N(O)C1N(/N=C/c2cccs2)C(=S)SC1(C)C (stereo unspecified) do in these assays?
FadD28 FP inh: 0; TcdB GH inh: 10*; Rv3671c protease: 0; Mtb UGM inh: -1; RecA splice inh: -5

Results for CCCCCc1cc(=O)oc2c(C(CCN3CCCCC3)c3ccc(OC)cc3)c(OC)cc(OC)c12 (stereo unspecified) ?
FadD28 FP inh: -12; TcdB GH inh: 2; BioA inh: 3; Rv3671c protease: -11; Mtb UGM inh: -2; RecA splice inh: 23

Results for Cc1cc(N/N=C/c2ccc(N(C)C)cc2)c2ccccc2n1 ?
FadD28 FP inh: 0; TcdB GH inh: 1; BioA inh: 6; Rv3671c protease: -3; Mtb UGM inh: 0; RecA splice inh: 0

What do the screens show for `COCCCn1c(=O)/c(=C\c2ccccc2OC(C)C)s/c1=C(/C#N)C(=O)Nc1ccc(C(=O)O)cc1`?
FadD28 FP inh: -1; TcdB GH inh: 2; BioA inh: -82; Rv3671c protease: -18; Mtb UGM inh: 15*; RecA splice inh: -10

How did CCCCCCCCC[n+]1cccc2c3ccccc3ccc21 do in these assays?
FadD28 FP inh: -6; Rv3671c protease: -12; Mtb UGM inh: -2; RecA splice inh: 1

What do the screens show for `CC(C)NC(=O)N(C)C[C@H]1Oc2ccc(NC(=O)Nc3ccc(C(F)(F)F)cc3)cc2C(=O)N([C@@H](C)CO)C[C@H]1C`?
TcdB GH inh: 1; BioA inh: 1

How did Cc1nn(-c2ccccc2)c(Cl)c1/C=N/Nc1ccc(S(=O)(=O)Nc2ccccc2C(=O)O)cc1[N+](=O)[O-] do in these assays?
FadD28 FP inh: 12*; BioA inh: -2; Rv3671c protease: 9; Mtb UGM inh: 0; RecA splice inh: 25

Results for COCC(=O)Nc1ccc2c(c1)[C@@H]1C[C@H](CC(=O)NCc3ccccc3OC)O[C@H](CO)[C@@H]1O2 ?
TcdB GH inh: 0; BioA inh: -2

How did CCOC(=O)/C(C#N)=C\c1ccc(O)c(OC)c1 do in these assays?
FadD28 FP inh: 1; Rv3671c protease: -7; Mtb UGM inh: 1; RecA splice inh: 40*

Results for Oc1ccc(/C=N/N=C/c2ccc(O)c(O)c2)cc1O ?
FadD28 FP inh: 3; TcdB GH inh: 6; BioA inh: -1; Rv3671c protease: -10; Mtb UGM inh: 5; RecA splice inh: -6

What do the screens show for `N#C/C(=C/c1ccc(-c2ccc(S(N)(=O)=O)cc2)o1)c1nc2ccccc2s1`?
FadD28 FP inh: 20*; Rv3671c protease: -59; Mtb UGM inh: 4

How did C[C@H](CO)N1C[C@H](C)[C@@H](CN(C)S(=O)(=O)c2cccs2)OCCCC[C@H](C)Oc2ccc(NC(=O)CCCN(C)C)cc2C1=O do in these assays?
TcdB GH inh: 2; BioA inh: 1

How did CC(C)CS(=O)(=O)C1=NN2C(=N)/C(=C\c3ccc(OC(=O)c4ccco4)cc3)C(=O)N=C2S1 do in these assays?
FadD28 FP inh: 4; TcdB GH inh: 0; BioA inh: 1; Rv3671c protease: -10; Mtb UGM inh: -2; RecA splice inh: 40*

What do the screens show for `COc1cc(/C=N/NC(=O)CN(Cc2ccccc2)S(=O)(=O)c2ccc3c(c2)OCCO3)ccc1O`?
FadD28 FP inh: 22*; TcdB GH inh: 2; Rv3671c protease: 7; Mtb UGM inh: -1; RecA splice inh: 3

Results for CC1(CC(=O)N/N=C/c2ccc(OCc3ccc(Cl)cc3Cl)cc2)OCCCO1 ?
FadD28 FP inh: -3; BioA inh: 0; Rv3671c protease: -11; Mtb UGM inh: 3; RecA splice inh: 39*

Results for CCCc1[nH]nc2c1C(c1ccc(O)cc1OCC)C(C#N)=C(N)O2 (stereo unspecified) ?
FadD28 FP inh: -1; BioA inh: 2; Rv3671c protease: -2; Mtb UGM inh: -3; RecA splice inh: 78*

What do the screens show for `CCc1cccc2c(C(=O)COC(=O)[C@@H]3CC(O)CN3S(=O)(=O)c3ccccc3[N+](=O)[O-])c[nH]c12` (stereo partly specified)?
FadD28 FP inh: 11*; TcdB GH inh: 1; BioA inh: 1; Rv3671c protease: -3; Mtb UGM inh: -1

Results for O=S(=O)(O)c1cc(O)c2cc(Nc3ccccc3)ccc2c1 ?
FadD28 FP inh: 28*; TcdB GH inh: -1; BioA inh: 4

Results for COc1cc(C2(c3ccc(O)c(OC)c3)C(=O)Nc3c(C)cc(Br)cc32)ccc1O ?
FadD28 FP inh: -3; TcdB GH inh: -1; BioA inh: 3; Rv3671c protease: 6; Mtb UGM inh: 1; RecA splice inh: 42*
